Compound activity as filed in PubChem BioAssay.
Sampled rows, rich in hits. Any-hit rate of the full collection: about 3.5%.
ERa coact inh – ERα–SRC-1 coactivator interaction inhibitors, primary screen, biochemical, TR-FRET, ERα LBD, estradiol-bound; AID 629, 2007; Estrogen receptor (Homo sapiens), P03372; actives 1.7% (n = 86,000); TR-FRET ER-alpha LBD / SRC-1 peptide; inhibition, % at 25.6 µM; in the data active means inhibition above about 50%
Smad3 FoxH1 inh – Smad3/FoxH1 peptide binding inhibitors, primary screen, biochemical, TR-FRET; Mothers against decapentaplegic homolog 3 (Homo sapiens), P84022; TR-FRET Smad3/Dy647-FoxH1 peptide binding, europium anti-His; inhibition, % at 25 µM; actives 0.29% (n = 88,000); AID 630, 2007;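 active means compounds that reduce the energy-transfer binding signal between the protein and its labelled peptide by more than half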
ERb coact inh – inhibitors of ERβ-SRC1 coactivator interaction, primary screen, biochemical, TR-FRET, ERβ LBD, SRC-1 peptide | inhibition, % at 25.6 µM | Estrogen receptor beta (Homo sapiens), Q92731 | actives 1.3% (n = 86,000) | TR-FRET ER-beta LBD / SRC1-Cy5 peptide binding; receptor agonist-loaded with 1 µM estradiol;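 active means compounds whose percent inhibition of the receptor-coactivator binding signal exceeds about 50% in the single-dose screen, limit read from the data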
Target sequence (Q92731 whole entry, looked up, the tested form may be a part): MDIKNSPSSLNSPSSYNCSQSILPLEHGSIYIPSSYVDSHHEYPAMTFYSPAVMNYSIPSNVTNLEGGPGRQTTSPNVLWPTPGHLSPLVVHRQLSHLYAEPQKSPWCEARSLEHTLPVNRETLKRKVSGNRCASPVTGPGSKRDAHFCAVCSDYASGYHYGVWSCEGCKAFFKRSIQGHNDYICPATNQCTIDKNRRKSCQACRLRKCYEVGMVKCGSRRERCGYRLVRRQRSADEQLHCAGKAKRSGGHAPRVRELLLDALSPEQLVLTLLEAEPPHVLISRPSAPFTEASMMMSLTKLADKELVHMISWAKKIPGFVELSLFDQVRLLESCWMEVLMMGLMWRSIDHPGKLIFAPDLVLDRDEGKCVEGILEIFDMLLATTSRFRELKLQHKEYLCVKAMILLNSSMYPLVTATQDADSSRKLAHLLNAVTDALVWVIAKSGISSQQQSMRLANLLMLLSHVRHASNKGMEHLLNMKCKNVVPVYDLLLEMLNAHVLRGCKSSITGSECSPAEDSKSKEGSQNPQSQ
MT1-MMP txn act – MT1-MMP promoter reporter activation – cell-based, luciferase luminescence, primary screen | HT1080 MT1-MMP promoter luciferase reporter, overnight; stronger effect = higher value | activation factor at 10 µM | actives 0.16% (n = 86,000) | AID 750, 2007;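 active means activation factor of at least 2 for MT1-MMP transcription at 10 µM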
ERa coact pot – enhancers of ERα–SRC-1 coactivator binding, primary screen, biochemical, TR-FRET, ERα LBD, low estradiol | Estrogen receptor (Homo sapiens), P03372 | TR-FRET ERalpha-LBD/SRC-Cy5 coactivator binding, 2 h; 100 = basal binding, no effect | coactivator binding (% of control), % at 25.6 µM | actives 1.3% (n = 86,000) | AID 639, 2007; in the data active means activity above about 200%;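 further: binding measured in presence of low estradiol as agonist stimulus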
MMP-13 inhibitor – human MMP13 inhibitors, primary screen, biochemical, FRET peptide cleavage | Collagenase 3 (Homo sapiens), P45452 | MMP-13 fTHP FRET cleavage, Mca fluorescence | inhibition, % at 4 µM | actives 0.07% (n = 65,000);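 active means inhibition above the mean of compound-free control plate wells plus 3 SD, cut at about 14% in these data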
Large screens that a line does not name were inactive; [ ] = dose if it differs, or a comment.

c1cncc(-c2nn[nH]n2)c1	ERb coact inh 63.0[fluorescence artefact?]
COc1ccc(C2C(C(=O)OCC(=O)N3CCCCC3)CCC(=O)N2c2ccc(OC)cc2)cc1 (centres undefined)	none
O=C(O)CCCNc1cc(N2CCC3(CC2)OCCO3)c2noc3c2c1C(=O)c1ccccc1-3	Smad3 FoxH1 inh 98[fluorescence artefact?], ERb coact inh 88[fluorescence artefact?]
O=C(CSc1nnc(-c2ccccc2)c(-c2ccccc2)n1)NCc1ccco1	none (no result: MMP-13 inhibitor)
S=C(c1nc2ccccc2[nH]1)N1CCOCC1	none (no result: MMP-13 inhibitor)
CCCN1C(=O)SC(CC(=O)Nc2ccccc2C)C1=O (centres undefined)	none (no result: MMP-13 inhibitor)
CN(C)CCNC(=O)c1ccccc1-c1ccccc1	none
O=C(N/N=C/c1ccc([N+](=O)[O-])s1)c1cccc(Br)c1	ERa coact inh 76[fluorescence artefact?] (no result: MMP-13 inhibitor)
NC(=O)NCC12CC3CC(CC(C3)C1)C2	none
CCOC(=O)c1[nH]c2c(c1C)C(=O)CC(c1ccco1)C2 (centres undefined)	ERa coact inh 65, ERb coact inh 56[fluorescence artefact?]
O=C(NCc1ccc2c(c1)OCO2)c1ccccn1	none
COc1ccc(CC(=O)Nc2ccc(-c3noc(-c4cccc(OC)c4)n3)cc2)cc1	ERa coact pot 287.4[fluorescence artefact?]
NC(=O)Cn1c(=O)n(Cc2ccco2)c(=O)c2c3c(sc21)CCCCC3	ERa coact inh 91[fluorescence artefact?], ERb coact inh 90[fluorescence artefact?] (no result: MMP-13 inhibitor)
CC1(C)C(=O)C2(CCCCC2)C(=O)OC1c1ccc(O)cc1 (centres undefined)	ERa coact pot 218
N#Cc1c(OCC(=O)c2ccccc2)nc2c(c1-c1ccco1)CCc1ccccc1-2	ERa coact pot 230 (no result: MMP-13 inhibitor)
Cc1ccc(C)c2[nH]c(=O)c(C(c3nnnn3CCc3ccccc3)N3CCOCC3)cc12 (centres undefined)	none
COCC(=O)Nc1c(C(=O)Nc2cccc(OC)c2)oc2ccccc12	none (no result: ERa coact inh, Smad3 FoxH1 inh, ERb coact inh, ERa coact pot)
OCCNCC(O)Cn1ccc2ccccc21 (centres undefined)	none
CCN(C1CCS(=O)(=O)C1)S(=O)(=O)c1cccs1 (centres undefined)	none
O=C(c1ccc2nc(-c3ccco3)c(-c3ccco3)nc2c1)N1CCN(c2ccccc2)CC1	none
O=S(=O)(c1ccc2ccccc2c1)N1CCN(S(=O)(=O)c2ccc3ccccc3c2)CC1	Smad3 FoxH1 inh 91 (no result: ERa coact inh, ERb coact inh, MT1-MMP txn act, ERa coact pot, MMP-13 inhibitor)
COc1cc2[nH]c3c(N4CCN(c5ccccn5)CC4)ncnc3c2cc1OC	ERa coact pot 676[fluorescence artefact?]
Cc1nc2ccccc2c2oc(C(=O)NCCN3CCCCC3C)cc12 (centres undefined)	none
COc1cc2c(cc1OC)C(c1ccc3c(c1)OCO3)C1=C(CC(C)(C)CC1=O)N2 (centres undefined)	none
Nc1nnc(SCc2ccc3c(c2)OCO3)s1	none
CCn1c(SCC(=O)Nc2ccccc2OC)nnc1-c1cnccn1	none
O=C1c2ccccc2C(=O)C1c1ccnc2ccccc12	ERa coact pot 242 (no result: MT1-MMP txn act, MMP-13 inhibitor)
COc1ccc(-c2c3c(nc4sc(C(=O)Nc5ccccc5)c(N)c24)CCC3)cc1	ERa coact inh 68.4[fluorescence artefact?] (no result: MMP-13 inhibitor)
Cc1cc2ncn(S(=O)(=O)N3CCOCC3)c2cc1C	none
N#C/C(=C(/O)CSc1nnc(Cc2cccs2)n1C1CCCCC1)c1nc2ccccc2[nH]1	ERa coact inh 76.8[fluorescence artefact?]
CCN1C(=O)/C(=c2\o/c(=C3\C=Cc4ccccc4N3CC)c(=O)n2CC)SC1=S	ERa coact inh 77[fluorescence artefact?]
O=C(CSc1nnc2scc(-c3ccccc3)n12)Nc1nsc(-c2ccccc2)n1	ERa coact pot 218[fluorescence artefact?]
COc1cc(C(=O)Nc2cccc(-c3nc4cc(C)ccc4o3)c2)cc(OC)c1OC	ERa coact inh 72[fluorescence artefact?], ERa coact pot 252[fluorescence artefact?]
CC(=O)NC(Cc1c[nH]c2ccccc12)C(=O)Nc1ccc2c(c1)OCO2 (centres undefined)	none
CCCCCCc1ccc(OCC(=O)OC)cc1OCC(=O)OC	none (no result: MMP-13 inhibitor)
C/C(Nc1ccc(Cl)cc1)=C(/C#N)C(N)=O	none (no result: MMP-13 inhibitor)
COc1ccc2c(C)nc(Nc3nc(C)cc(C)n3)nc2c1	ERa coact pot 242.5
Cc1sc2ncnc(NCc3cccs3)c2c1C	none (no result: MMP-13 inhibitor)
